# Experimental data reported in PubChem BioAssay (NCATS).
# Records with an inconclusive call do not appear. Entries that show only a call come without a potency. The source made the active and inactive calls. The call rests on the fitted dose curve; in most records, active means well fitted cell-killing curve with a large enough effect; inconclusive means small, poorly fitted or top-dose-only effect; inactive means flat fitted curve, though single readings scatter. Where a SMILES comes first, the peptide text is derived from it. [ ]: non-standard residue; d: D form. The star is where a group is joined. Sta = CC(C)C[C@H](N)[C@@H](O)CC(=O)O; Isovaleryl = CC(C)CC(=O)*
# Test: Quantitative highthroughput screen to assess conditional lethalithy of NOMO1 cells grown in RPMI1640 with dialyzed fetal bovine serum (RPMI+ds) (AID 1963877); further: nearly all actives have a fitted effect of over 30% in size
# Settings: NOMO1 in RPMI+dialyzed FBS viability, ATP luminescence, 48 h; series mostly up to 45.8 µM
# Description: Assay Provider: Jason Cantor Ph.D.
# Department of Biochemistry
# University of Wisconsin-Madison, Madison, WI, USA
# Chemical screening studies have identified drug sensitivities across hundreds of cancer cell lines but most putative therapeutics fail to translate. Discovery and development of drug candidates in models that more accurately reflect nutrient levels in human blood is a major challenge. Here we performed high-throughput screens in conventional versus Human Plasma-Like Medium (HPLM) to identify compounds that were "missed" when screening using the artificial culture condition. Sets of conditional anticancer compounds spanned phases of clinical development and included non-oncology drugs were assessed. […] We also traced conditional phenotypes for several chemotherapeutics to availability of HPLM-specific metabolites and confirmed others for compounds whose reported targets are encoded by nonessential genes. Our findings establish generalizable strategies for exploiting conditional lethality in HPLM to reveal therapeutic candidates and mechanisms of action in cancer cells.
# Described herein are the results of each viability screens against three cell lines: NOMO1 (an acute myeloid leukemia cell line); P12-Ichikawa (a T-cell acute lymphoblastic leukemia); and SEM (a B-cell ALL). Each assay was screened using 3 different cell culture media: homemade human plasma-Like medium with 10% dialyzed fetal bovine serum (HPLM+ds); RPMI1640 with 10% untreated FBS and 5mM glucose (RPMI+s); and RPMI1640 with 10% dialyzed fetal bovine serum and 5 mM glucose (RPMI+ds).
# PROTOCOL TABLE (as described by Inglese J, Shamu CE and Guy RK. 2007)
# SEQUENCE No. (e.g., 1, 2, 3, etc.); […] (e.g., Cells, Incubation, Reagent, etc.); VALUE and DESCRIPTION.
# 1; Cells; 5 uL; white, solid bottom 1536-well Greiner assay plate.
# 2; Compounds; 23 nL; Kalypsis pin tool (Wako USA) equipped with a 1536-well pin head to transfer to the assay plates.
# 3; Incubation; 48 hours; 37C incubation.
# 4; Reagent; 3 uL; CellTiter Glo (Promega).
# 5; Incubation; 5 min, room temperature
# 6; Detection; Luminescence, Viewlux PerkinElmer.
# NOTES (numbers refer to Sequence numbers above)
# 1. Briefly, 5 ul of cell reagent was dispensed using a Multidrop Combi Dispenser. The NOMO1 and SEM cells were plated at 500 cells/well and the P12-Ichikawa line at 1000 cells/well.
# 2. After seeding the cells, 23 nL of MIPE 4.1 library compounds (in DMSO) were added to each plate using a Kalypsys 1536 Pintool dispenser. Bortezomib at final concentration of […] and DMSO were added to each plate as positive and negative controls respectively. For each screen, MIPE 4.1 compounds were added over an eleven-point concentration range […] in 3-fold dilutions.
# 3. Each plate was covered with a stainless steel gasketed lid to prevent evaporation and incubated for 48 hour at 37C, 95% relative humidity, and 5% CO2.
# 4-5. Three microliter CellTilter-GloTM luminescent substrate mix (Promega) reagent was added to the assay plate and incubated at room temperature for 5 min.
# 6. The luminescence signal was measured using a ViewLux (PerkinElmer) multiplate reader with a 2 second exposure time per plate. Data for each compound were normalized as percent viability such that measurements for DMSO and the empty well controls in each plate were defined as 100% and 0%, respectively.
# Potency means the concentration at half of the fitted maximal effect.
row,Compound,Potency
1,COc1cc(N2CCC(C(N)=O)CC2)ccc1Nc1nc(N)c(Cl)c(Nc2ccccc2S(=O)(=O)C(C)C)n1,16.6 µM (active)
2,Cc1cc(Nc2cc(N3CCN(C)CC3)nc(C=Cc3ccccc3)n2)n[nH]1,3.4 µM (active)
3,Clc1ccc(COC(Cn2ccnc2)c2ccc(Cl)cc2Cl)c(Cl)c1 (stereo not given),inactive
4,C[C@H]1[C@@H](OC(=O)CCC(=O)O)O[C@@H]2O[C@@]3(C)CC[C@@H]4[C@H](C)CC[C@@H]1[C@@]24OO3,1.32 µM (active)
5,Cc1onc(-c2ccccc2Cl)c1C(=O)N[C@@H]1C(=O)N2[C@@H]1SC(C)(C)[C@@H]2C(=O)O,inactive
6,CC(=O)N[C@H]1[C@@H]([C@H](O)[C@H](O)CO)OC(C(=O)O)=C[C@@H]1N=C(N)N,inactive
7,CN1CC(=O)N2C(Cc3c([nH]c4ccccc34)[C@H]2c2ccc3c(c2)OCO3)C1=O (stereo not given in full),inactive
8,COc1c(N2CCNC(C)C2)c(F)cc2c(=O)c(C(=O)O)cn(C3CC3)c12 (stereo not given),inactive
9,COc1cc([C@@H]2c3cc4c(cc3[C@H](O)[C@H]3COC(=O)[C@@H]23)OCO4)cc(OC)c1OC,0.526 µM (active)
10,CC1(C)CCC(C)(C)c2cc(NC(=O)c3ccc(C(=O)O)cc3)ccc21,inactive
11,C[N+]1(C)[C@@H]2CC(OC(=O)[C@H](CO)c3ccccc3)C[C@H]1[C@H]1O[C@@H]12 (stereo not given in full),inactive
12,c1cc(OCCN2CCCCC2)cc(-c2n[nH]c3ccc(-c4ncn[nH]4)cc23)c1,inactive
13,COc1ccc([C@@H]2CNC(=O)C2)cc1OC1CCCC1,inactive
14,N=c1nc(N2CCCCC2)cc(N)n1O,inactive
15,CCN[C@H]1C[C@H](C)S(=O)(=O)c2sc(S(N)(=O)=O)cc21,inactive
16,CC(C)CC(=O)N[C@H](C(=O)N[C@H](C(=O)N[C@@H](CC(C)C)[C@@H](O)CC(=O)N[C@@H](C)C(=O)N[C@@H](CC(C)C)[C@@H](O)CC(=O)O)C(C)C)C(C)C (Isovaleryl-VV[Sta]A[Sta]-OH),inactive
17,CN1CCN(c2c(F)cc3c(=O)c(C(=O)O)cn(CCF)c3c2F)CC1,inactive
18,C[C@@H]1CCN(C(=O)CC#N)C[C@H]1N(C)c1ncnc2[nH]ccc12,inactive
19,O=c1oc2cc(O)ccc2s1,inactive
20,c1ccc2c(Oc3nc(Nc4ccc(N5CCOCC5)cc4)c4ncn(C5CCCCC5)c4n3)cccc2c1,inactive

row,Compound,Potency
1,COc1cccc2c1C(=O)c1c(O)c3c(c(O)c1C2=O)C[C@@](O)(C(=O)CO)C[C@@H]3O[C@H]1C[C@H](N)[C@@H](O)[C@H](C)O1,2.96 µM (active)
2,NC(=O)c1cnccn1,inactive
3,CC(C)c1ccc(Cn2ccc3c4c(N)nc(NC5CC5)nc4ccc32)cc1,5.9 µM (active)
4,CC(C)=CC[C@@H](O)C1=CC(=O)c2c(O)ccc(O)c2C1=O,2.09 µM (active)
5,Cc1cc(-c2nnc3n2CCCCC3)c(C)n1-c1ccccc1,inactive
6,CN1c2cc(O)c(N=NC(N)=O)cc2CC1S(=O)(=O)O (stereo not given),inactive
7,CC1(C)CC(=O)c2c(C(F)(F)F)nn(-c3ccc(C(N)=O)c(NC4CCC(O)CC4)c3)c2C1 (stereo not given),0.187 µM (active)
8,OC1CCC(Nc2ncc3nc(Nc4c(F)cc(F)cc4F)n([C@@H]4CCOC4)c3n2)CC1 (stereo not given in full),inactive
9,CCc1ccc(OCc2ccccc2C(=O)Nc2ccc3nc(C)cc(N)c3c2)cc1,8.33 µM (active)
10,COc1c2occc2cc2ccc(=O)oc12,inactive
11,Cc1cc(O)c2c(c1)C(=O)c1cc(O)cc(O)c1C2=O,inactive
12,NS(=O)(=O)c1cc2c(cc1Cl)NC=NS2(=O)=O,inactive
13,COc1cccc2nc(-c3cccs3)nc(NN3C(=O)C=C(C)C3=O)c12,1.32 µM (active)
14,Nc1nc2ccc(OC(F)(F)F)cc2s1,inactive
15,CC1=C(C(=O)O)N2C(=O)[C@@H](NC(=O)C(N)c3ccccc3)[C@H]2SC1 (stereo not given in full),inactive
16,Nc1[nH]nc2nnc(-c3c(-c4ccccc4)nn4ccccc34)cc12,2.64 µM (active)
17,O=C1NC(=O)C(=Cc2cccc(C(F)(F)F)c2)S1,inactive
18,COc1ccc(C2CC(c3ccccc3)=NN2c2ccc(S(N)(=O)=O)cc2)cc1 (stereo not given),4.18 µM (active)
19,C[C@@H]1O[C@@H](O[C@H]2CC[C@@]3(C)[C@H](CC[C@@H]4[C@H]3C[C@@H](O)[C@]3(C)[C@@H](C5=CC(=O)OC5)CC[C@]43O)C2)C[C@H](O)[C@@H]1O[C@H]1C[C@H](O)[C@H](O[C@H]2C[C@H](O)[C@@H](O)[C@@H](C)O2)[C@H](C)O1 (stereo in doubt),0.382 µM (active)
20,CCCCNc1cc(C(=O)O)cc(S(N)(=O)=O)c1Oc1ccccc1,inactive
